Reference: PubChem BioAssay (NCI)
Compounds without any hit were thinned out: in the full panel of roughly 83,000, 20% have a hit.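 Method: cells in 96-well plates; compound added at one concentration; 48 h incubation; percent growth measured; values under 10 scored active.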 Activity calls are given as the source filed them.

Experiments:
Assay in all cases: NCI-60 one-dose screen, 48 h (100 = growth as untreated, 0 = no growth, -100 = all killed)
Conditions in all cases: 10 µM
786-0 renal = tested on: 786-0 renal
MALME-3M melanoma = tested on: MALME-3M melanoma
SF-268 CNS = tested on: SF-268 CNS
SF-295 CNS = tested on: SF-295 CNS
UACC-257 melanoma = tested on: UACC-257 melanoma
PC-3 prostate = tested on: PC-3 prostate
UACC-62 melanoma = tested on: UACC-62 melanoma
SK-MEL-28 melanoma = tested on: SK-MEL-28 melanoma
SK-MEL-2 melanoma = tested on: SK-MEL-2 melanoma
EKVX NSCLC = tested on: EKVX NSCLC
SN12C renal = tested on: SN12C renal
UO-31 renal = tested on: UO-31 renal
TK-10 renal = tested on: TK-10 renal
ACHN renal = tested on: ACHN renal
CAKI-1 renal = tested on: CAKI-1 renal
A498 renal = tested on: A498 renal
OVCAR-8 ovarian = tested on: OVCAR-8 ovarian
OVCAR-5 ovarian = tested on: OVCAR-5 ovarian
IGROV1 ovarian = tested on: IGROV1 ovarian
OVCAR-3 ovarian = tested on: OVCAR-3 ovarian

Measured: growth

O=C(Nc1ccc(Oc2ncnc3scc(Nc4n[nH]c(=S)s4)c23)cc1)C1(C(=O)Nc2cccc(C(F)(F)F)c2)CC1
inactive: 786-0 renal 107% | MALME-3M melanoma 95.8% | SF-268 CNS 102% | SF-295 CNS 108% | UACC-257 melanoma 110% | PC-3 prostate 103% | UACC-62 melanoma 86.5% | SK-MEL-28 melanoma 108% | SK-MEL-2 melanoma 113% | EKVX NSCLC 97.1% | SN12C renal 108% | UO-31 renal 69.4% | TK-10 renal 143% | ACHN renal 95.6% | CAKI-1 renal 81.6% | A498 renal 122% | OVCAR-8 ovarian 103% | OVCAR-5 ovarian 87.9% | IGROV1 ovarian 70% | OVCAR-3 ovarian 104%

COc1cccc(C(=O)CSc2nc(-c3ccc(OCc4ccccc4)c(OC)c3)c(C#N)c(=O)[nH]2)c1
inactive: 786-0 renal 85.7% | MALME-3M melanoma 98.3% | SF-268 CNS 97.4% | SF-295 CNS 95.2% | UACC-257 melanoma 94% | PC-3 prostate 103% | UACC-62 melanoma 90.9% | SK-MEL-28 melanoma 96.5% | SK-MEL-2 melanoma 91.7% | EKVX NSCLC 97.1% | SN12C renal 85.6% | UO-31 renal 82.8% | TK-10 renal 94.7% | ACHN renal 99.9% | CAKI-1 renal 90.8% | A498 renal 95.4% | OVCAR-8 ovarian 105% | OVCAR-5 ovarian 100% | IGROV1 ovarian 106% | OVCAR-3 ovarian 106%

COc1cc(C2CC(c3ccc(Oc4ccc(Cl)cc4)cc3)=NN2c2nc(-c3ccc(Cl)cc3)c(C#N)c(N3CCOCC3)n2)cc(OC)c1OC (stereo not given)
inactive: 786-0 renal 98.8% | MALME-3M melanoma 106% | SF-268 CNS 104% | SF-295 CNS 107% | UACC-257 melanoma 101% | PC-3 prostate 92% | UACC-62 melanoma 91.2% | SK-MEL-28 melanoma 97.8% | SK-MEL-2 melanoma 106% | EKVX NSCLC 94.5% | SN12C renal 91.4% | UO-31 renal 79.2% | TK-10 renal 96.1% | ACHN renal 96.5% | CAKI-1 renal 79% | A498 renal 114% | OVCAR-8 ovarian 104% | OVCAR-5 ovarian 101% | IGROV1 ovarian 106% | OVCAR-3 ovarian 117%

Cn1cc(-c2nc(N)nnc2-c2c[nH]c3ccccc23)c2cc(Br)cnc21
inactive: 786-0 renal 28.4% | MALME-3M melanoma 36.7% | SF-268 CNS 20.3% | SF-295 CNS 15% | UACC-257 melanoma 46% | PC-3 prostate 13.3% | UACC-62 melanoma 21.1% | SK-MEL-28 melanoma 39.8% | SK-MEL-2 melanoma 24.7% | EKVX NSCLC 29.8% | SN12C renal 17.7% | UO-31 renal 11.8% | TK-10 renal 64.2% | ACHN renal 19.2% | CAKI-1 renal 11.9% | A498 renal 96.3% | OVCAR-5 ovarian 21.8% | IGROV1 ovarian 23.2%
active: OVCAR-8 ovarian 5.76% | OVCAR-3 ovarian 9.25%

Cc1ccc2c(c1)C(=O)/C(=C/c1c[nH]c3ccccc13)S2
inactive: 786-0 renal 63.9% | MALME-3M melanoma 91.9% | SF-268 CNS 44.9% | SF-295 CNS 73.2% | UACC-257 melanoma 72.4% | PC-3 prostate 23.7% | UACC-62 melanoma 54.4% | SK-MEL-28 melanoma 65.2% | SK-MEL-2 melanoma 99.7% | EKVX NSCLC 50.8% | SN12C renal 51.2% | UO-31 renal 40.4% | TK-10 renal 105% | ACHN renal 58.2% | CAKI-1 renal 37.1% | A498 renal 127% | OVCAR-8 ovarian 55.3% | OVCAR-5 ovarian 87% | IGROV1 ovarian 59.8% | OVCAR-3 ovarian 42.7%

CCn1c(SCC(=O)Nc2ccc(-c3nc4ccccc4[nH]3)cc2)nc2ccccc2c1=O
active: 786-0 renal -89.1% | MALME-3M melanoma -83.6% | SF-268 CNS -29.4% | SF-295 CNS -66.8% | UACC-257 melanoma -84.6% | PC-3 prostate -80.6% | UACC-62 melanoma -81.7% | SK-MEL-28 melanoma -76.7% | SK-MEL-2 melanoma -79.4% | EKVX NSCLC -42.5% | SN12C renal -77.7% | UO-31 renal -95.4% | TK-10 renal -95.4% | ACHN renal -86.4% | CAKI-1 renal -99.2% | A498 renal -75% | OVCAR-8 ovarian -85.5% | OVCAR-5 ovarian -44.4% | IGROV1 ovarian -52.5% | OVCAR-3 ovarian -66.1%

O=C(Nc1ccc(OCC(=O)c2ccc(Cl)cc2)cc1)Nc1ccc(Cl)c(C(F)(F)F)c1
active: PC-3 prostate 7.67% | SK-MEL-2 melanoma -35.4% | A498 renal 0.685%
inactive: 786-0 renal 26% | MALME-3M melanoma 27.4% | SF-268 CNS 46.5% | SF-295 CNS 27.5% | UACC-257 melanoma 19.8% | UACC-62 melanoma 18.1% | SK-MEL-28 melanoma 32.7% | EKVX NSCLC 16.9% | SN12C renal 58% | UO-31 renal 13.9% | TK-10 renal 71.9% | ACHN renal 16.8% | CAKI-1 renal 41.1% | OVCAR-8 ovarian 30.1% | OVCAR-5 ovarian 61.2% | IGROV1 ovarian 39.9% | OVCAR-3 ovarian 34%

Cc1cc(N=C2NC(=O)/C(=C/c3cc(C(C)(C)C)c(O)c(C(C)(C)C)c3)S2)n[nH]1
active: SF-295 CNS -0.721% | UACC-257 melanoma 4.76% | UACC-62 melanoma 8.86% | SK-MEL-2 melanoma -27.6% | EKVX NSCLC 2.77% | TK-10 renal -11.6% | A498 renal -8.54% | OVCAR-8 ovarian 8.93% | OVCAR-3 ovarian 9.43%
inactive: 786-0 renal 12% | MALME-3M melanoma 19.2% | SF-268 CNS 32.7% | PC-3 prostate 10.7% | SK-MEL-28 melanoma 22.9% | SN12C renal 16.6% | UO-31 renal 16.7% | ACHN renal 14% | CAKI-1 renal 12.4% | OVCAR-5 ovarian 36.6% | IGROV1 ovarian 14.4%
